# Bioassay records deposited in PubChem by several laboratories.
# PriA SSB inh: blocks PriA binding to SSB C-terminal tail. actives 0.6% (n = 430,000). AlphaScreen SSBct-PriA binding, biotinylated peptide. inhibition, % at 33 µM. AID 1272365; in the data active = inhibition mostly above about 37%, no sharp cut-off; inactive = mostly below about 20%;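 note: plate controls were negative control peptide for no effect and reference peptide for full effect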
# SARS 3CLpro inh: SARS-CoV 3CLpro protease inhibition. P0C6X7. recombinant SARS-CoV 3CLpro, quenched FRET peptide cleavage. inhibition, % at 6 µM. actives 0.14% (n = 290,000). AID 1706; in the data active = inhibition above about 12%
# PrPC surface inh: cell surface PrPC inhibition, primary TR-FRET screen; TR-FRET read-out; P04156; AID 720596; inhibition, % at 13.8 µM; actives 0.43% (n = 370,000); in the data active = inhibition above about 24%; note: 0% = median of the test wells and 100% = reference compound wells
# BJeLR lethal: BJeLR cell viability loss; BJeLR (HRASV12) viability, CellTiter-Glo ATP luminescence, 48 h; inhibition, % (no concentration beside the values); actives 0.17% (n = 300,000); in the data active = inhibition above about 50%; inconclusive = no clear call, values can overlap the other calls
# PrP UTR inh: inhibition of PrP 5' UTR reporter expression | cell-based PrP 5' UTR mRNA reporter, plate reader | inhibition, % (test concentration not listed) | actives 0.35% (n = 340,000); in the data active = inhibition above about 52%; note: 0 = median of the neutral control wells
# PrP UTR cherry: prion 5' UTR mRNA inhibition, cherry-pick retest | AID 504592 | actives 48% (n = 1,100) | inhibition, % at 2.5 µM | cell-based prion protein 5' UTR reporter, plate reader | shares compounds with PrP UTR inh; in the data active = inhibition above about 54%; inconclusive = no clear call, values can overlap the other calls
# * hit, by the source's call; i = inactive; ? = inconclusive; . = no result given. Only some compounds are listed: those with a hit (about 1.2% of all), similar ones and a draw of the others.
SMILES,PriA SSB inh,SARS 3CLpro inh,PrPC surface inh,BJeLR lethal,PrP UTR inh,PrP UTR cherry
N#Cc1c(NC(=O)CSc2ncn[nH]2)sc2c1CCCC2,-8,-5,9,0,68*,67*
NC(=S)N/N=C\c1ccc(OC(=O)c2ccccn2)cc1,-4,.,.,.,.,.
COc1ccccc1CCc1nnc(CCC(=O)N(C)Cc2cccc3ncccc23)o1,-8,2,-4,-5,58*,-26
CC(C)(C)c1ccc(NC(=O)c2ccc(Br)cc2)c([N+](=O)[O-])c1,41,.,.,.,.,.
COc1ccc(OC)c(S(=O)(=O)N2Cc3ccccc3CC2C(=O)Nc2nccs2)c1 (stereo not given),-5,1,-1,.,69*,-33
Cc1cc(NC(=O)C2COc3ccccc3O2)n(-c2nc3ccccc3s2)n1 (stereo not given),-6,.,.,.,.,.
Cc1ccc(NC(=O)O/N=C/c2c(C)nn(C(C)(C)C)c2C)cc1Cl,i,-2,-6,3,88*,87*
Cc1cccnc1NC(=O)CSc1ncnc2sc(C)c(C)c12,1,.,15,-2,-1,.
COc1ccc(OC)c(Nc2c3c(nc4ccccc24)CCC3)c1,24,6,19,47,74*,87*
Cc1ccnc(SCCCn2c(N3CCc4ccccc4C3)nc3c2c(=O)[nH]c(=O)n3C)n1,-7,.,.,.,.,.
COc1ccc(NC2=Nc3cccc4cccc2c34)cc1OC,17,1,-9,-3,-21,.
CC1CCCN(c2ccc([N+](=O)[O-])cc2C(=O)c2ccccc2)C1 (stereo not given),4,2,7,58*,61*,80*
CCOCCOC(=O)c1[nH]c2c(c1C)C(=O)CC(c1cc(OC)c(OC)c(OC)c1)C2 (stereo not given),-8,-3,13,5,-1,.
Cc1nn(-c2ccccc2)c(C)c1/C=N/NC(=O)c1cc(-c2ccccc2)n[nH]1,.,-14,16,35,66*,80*
C=CCc1c(C)c(C#N)c2nc3ccccc3n2c1Cl,3,.,.,.,.,.
CCOc1ccc(-n2nc3c(Cl)nnc(C)c3c2C)cc1,-11,3,0,12,-11,.
CC(=O)C[C@H](O)CC(=O)[C@H]1OC(=O)[C@H](C)CCCCc2ccccc21,-13,.,-8,.,66*,-7
O=C(N/C(=C/c1ccc([N+](=O)[O-])cc1)C(=O)N1CCCC1)c1ccccc1,-4,2,-18,-5,-30,.
CCOc1ccc(/C=N/N(C)c2ccccc2)cc1OC,.,-5,3,-5,-126,.
O=C(NCCc1ccccc1)c1ccc2c(c1)OCCCO2,-5,-9,9,-7,92*,91*
C/C(=N\NC(=O)c1ccccc1NC(=O)c1ccc(Cl)cc1)c1ccncc1,.,2,9,132*,76*,70*
COc1ccccc1CNC(=O)CCc1cn(C)c2ccccc12,11,-4,7,-6,66*,-1
C[C@]12CCC3C(CCC4=CC(O)CC[C@@]43/C=N/O)C1(O)CCC2C1=CC(=O)OC1 (stereo not given in full),.,-2,2,69*,80*,70*
COC(=O)C1CCN(c2cc(=O)n(-c3ccc(OC)cc3)c(=O)[nH]2)CC1,-13,3,-4,-7,68*,-15
COc1cccc2c1C(CO)N1C(C#N)C3CC(C(=O)O)C(C1C2)N3C (stereo not given),2,-1,-4,.,69*,75*
SMILES,PriA SSB inh,SARS 3CLpro inh,PrPC surface inh,BJeLR lethal,PrP UTR inh,PrP UTR cherry
CCN(CC)c1ccc(/C=N/NC(=O)c2cccc(S(=O)(=O)Nc3ccccc3OC)c2)cc1,.,-2,12,-3,-18,.
CCCCCC[N+](C)(C)CCSSCC[N+](C)(C)CCCCCC,2,5,0,3,-17,.
CCOc1ccc(NC(=O)CN(C)C(=O)C2CCCC2)cc1OCC,-1,4,7,6,83*,-13
COc1ccc(OC)c(Nc2nc(CC(=O)N3CCN(C(C)=O)CC3)cs2)c1,-12,.,.,.,.,.
Cc1ccc(-c2nc(C#N)c(N3CCCC3)o2)cc1,49,.,.,.,.,.
CN1CCN(c2ccc(-c3ccc4ccccc4n3)cc2)CC1,-2,0,-16,17,92*,91*
CCCCCOC(=O)c1[nH]c2c(c1C)C(=O)CC(c1ccco1)C2 (stereo not given),-1,-5,.,26,59*,79*
c1ccc(-c2ccc(-c3nc(-c4ccccn4)no3)cc2)cc1,-17,7,3,81*,89*,91*
O=C(Cc1ccc(F)cc1)NCc1cc(-c2ccncc2)n(C2CCCC2)n1,-13,.,.,.,.,.
Cn1c(=O)c2[nH]c(N=Nc3ccc(N)cc3N)nc2n(C)c1=O,3,3,-3,0,71*,-5
Cc1csc(NC(=O)[C@H](C)n2nc(-c3ccc(F)cc3)ccc2=O)n1,7,.,.,.,.,.
COc1ccccc1C(CNc1ccc(S(=O)(=O)N2CCCC2)cc1[N+](=O)[O-])N(C)C (stereo not given),-4,-11,-8,10,45,.
CC1CCN(C(=O)c2ccc(COc3ccccc3Cl)o2)CC1,-25,1,10,-7,77*,-6
COCC(C)NC(=O)C(=O)Nc1ccc2c(c1)OCCO2 (stereo not given),2,.,.,.,.,.
COc1ccc2nc(NCCNC(=S)NCCCN3CCOCC3)c(C#N)cc2c1,-2,1,3,-6,78*,?
CN(CC(=O)Nc1cccc(F)c1)CC(=O)N(C)CC(=O)Nc1ccccc1Br,0,.,-5,.,91*,-30
CC(=O)c1ccc(OC(=O)c2ccc3c(c2)C(=O)N(c2ccccc2)C3=O)cc1,-1,.,.,.,.,.
Cc1cc(NC(=O)CSc2ccccc2)no1,-3,-1,4,0,-12,.
COc1ccc(C=NNC(=O)c2ccn[nH]2)cc1CSc1ccccn1,-1,.,.,.,.,.
CCCCN1C=CC(=C2C(=O)c3ccccc3C2=O)C=C1,5,8,-29,65*,87*,92*
CCN(CCNC(=O)C1CCN(Cc2nc(-c3cccc(Cl)c3)oc2C)CC1)c1ccccc1,33,-1,-13,8,-21,.
Cc1cccc(C(=O)N(Cc2ccco2)c2c(N)n(Cc3ccccc3)c(=O)[nH]c2=O)c1,1,.,-9,.,90*,-46
O=C(NCC1CCN(C(=O)c2ccoc2)CC1)C(=O)Nc1cc2c3c(c1)CCC(=O)N3CCC2,-2,.,.,.,.,.
